Screening results (PubChem)
An excerpt weighted towards active compounds, which were near 3.5% of everything screened.
GPR151 activ: activates the human receptor GPR151; Q8TDV0; PathHunter beta-arrestin GPR151 cells, luminescence; activation, % at 11.2 µM; 650,000 compounds, 1% hits; AID 1508602; in the data active = activation above about 4.9%
Target sequence (Q8TDV0 whole entry, looked up): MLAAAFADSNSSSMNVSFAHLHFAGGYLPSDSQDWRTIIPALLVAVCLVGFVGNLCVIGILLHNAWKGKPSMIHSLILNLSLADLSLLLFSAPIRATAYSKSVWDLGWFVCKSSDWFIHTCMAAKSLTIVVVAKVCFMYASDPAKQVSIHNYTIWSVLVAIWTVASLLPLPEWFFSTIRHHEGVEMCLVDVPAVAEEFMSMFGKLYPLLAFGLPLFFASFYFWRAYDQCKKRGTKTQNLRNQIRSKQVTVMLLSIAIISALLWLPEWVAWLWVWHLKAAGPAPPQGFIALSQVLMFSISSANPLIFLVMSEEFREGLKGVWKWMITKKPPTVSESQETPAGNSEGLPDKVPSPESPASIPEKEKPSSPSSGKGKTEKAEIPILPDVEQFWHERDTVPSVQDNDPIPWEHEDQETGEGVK
FBW7 act: activators of human E3 ligase FBW7. Q969H0. normalized activity (activation), % at 26.1 µM. AlphaScreen FBW7–phospho-cyclin E peptide binding, activator screen. 650,000 compounds, 0.13% hits; in the data active = normalized activity above about 1.9%;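 also: purified mutant Fbw7 with reduced substrate affinity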
MITF primary: human MITF inhibition, primary screen; AlphaScreen MITF homodimerization, bead proximity signal; inhibition, % at 2.6 µM; 650,000 compounds, 0.91% hits; in the data active = inhibition above about 50%
TEAD-YAP block: TEAD-YAP interaction inhibition; HEK-TIYL cells, TEAD-Gal4/YAP UAS-luciferase luminescence; inhibition, % at 9.12 µM; 640,000 compounds, 1.4% hits; AID 1259422; in the data active = inhibition above about 32%
A number is an active result; ! = not confirmed by another sample.

Cc1ccc(NC(=O)/C=C\C(=O)O)cc1 was read as GPR151 activ inactive, FBW7 act inactive, MITF primary inactive and TEAD-YAP block inactive.
Screening O=C(CC(C(=O)O)N1CCOCC1)c1ccc(Br)cc1 (stereo not given) returned GPR151 activ inactive, FBW7 act inactive, MITF primary inactive and TEAD-YAP block inactive.
COc1ccc(-c2coc3cc(O)cc(O)c3c2=O)cc1 was read as GPR151 activ inactive, FBW7 act inactive, MITF primary inactive and TEAD-YAP block 37!.
For COc1cccc(-n2c(SCC(=O)Nc3ccccc3OC)nnc2-c2cccnc2)c1 the results were GPR151 activ inactive, FBW7 act inactive, MITF primary inactive and TEAD-YAP block inactive.
For CC(CO)NC(=O)c1cc2ccccc2oc1=O (stereo not given) the results were GPR151 activ inactive, FBW7 act inactive, MITF primary inactive and TEAD-YAP block inactive.
Screening CCOC(=O)N1CCN(S(=O)(=O)c2ccc(Cl)c(OCC)c2)CC1 returned GPR151 activ inactive, FBW7 act inactive, MITF primary inactive and TEAD-YAP block inactive.
CC[n+]1c(C)n(CCCS(=O)(=O)O)c2cc(C#N)ccc21 was read as GPR151 activ inactive, FBW7 act inactive, MITF primary inactive and TEAD-YAP block inactive.
`N#Cc1ccc(NC(=O)C2Cc3ccccc3CN2S(=O)(=O)c2ccc(F)cc2)cc1` (stereo not given) gave GPR151 activ inactive, FBW7 act inactive, MITF primary inactive and TEAD-YAP block inactive.
Screening CCN(CC)C(=O)CSc1nc2n[nH]c(C)c2c(=N)n1-c1ccc(Oc2ccccc2)cc1 returned GPR151 activ inactive, FBW7 act inactive, MITF primary inactive and TEAD-YAP block 42.3.
CC(=O)Nc1ccc(Nc2nc(Nc3ccccc3)nc3c2ncn3-c2ccsc2)cc1 was read as GPR151 activ inactive, FBW7 act inactive, MITF primary inactive and TEAD-YAP block 36.
`CC(=O)c1c(C)[nH]c(C(=O)OCc2csc(-c3ccccc3)n2)c1C` gave GPR151 activ inactive, FBW7 act inactive, MITF primary inactive and TEAD-YAP block 32.
For CCCOC(=O)C(CC)Oc1ccc2c(=O)c(Oc3cc(C)c(Cl)c(C)c3)coc2c1 (stereo not given) the results were GPR151 activ inactive, FBW7 act inactive, MITF primary inactive and TEAD-YAP block inactive.
O=C(Nc1ccccc1C(=O)NCc1ccccc1)c1ccc(CN2CCOCC2)cc1 was read as GPR151 activ inactive, FBW7 act inactive, MITF primary inactive and TEAD-YAP block 52.
For Cc1cc(C(=O)CSc2nc3ccccc3[nH]2)c(C)n1CC1CCCO1 (stereo not given) the results were GPR151 activ inactive, FBW7 act inactive, MITF primary inactive and TEAD-YAP block 40.
Screening COc1ccc(-n2c(C)nc3cc(C(=O)NCCc4ccc(OC)c(OC)c4)ccc32)cc1 returned GPR151 activ inactive, FBW7 act inactive, MITF primary inactive and TEAD-YAP block inactive.
Cc1cnc(Nc2cnccn2)nc1NCc1cccc(C(F)(F)F)c1 was read as GPR151 activ inactive, FBW7 act inactive, MITF primary inactive and TEAD-YAP block 46.
`CCCNC(=O)C/C(C)=N/NC(=O)c1ccc(OC)c(OC)c1` gave GPR151 activ inactive, FBW7 act inactive, MITF primary inactive and TEAD-YAP block 33.6.
O=C(NC1CCCCCC1)c1ccc(N2CCCC2=O)cc1 was read as GPR151 activ inactive, FBW7 act inactive, MITF primary inactive and TEAD-YAP block inactive.
CC(=O)N1c2ccc(-c3csc(NC(=O)c4ccncc4)n3)cc2CC1C (stereo not given) was read as GPR151 activ inactive, FBW7 act inactive, MITF primary inactive and TEAD-YAP block 68.5.
`O=C(NCCOc1ccccc1)c1cccc(Nc2ccc(N3CCOCC3)cc2)n1` gave GPR151 activ inactive, FBW7 act inactive, MITF primary inactive and TEAD-YAP block 47.0.
For CCOC(=O)C1CCN(Cc2cc(Cl)c3cccnc3c2O)CC1 the results were GPR151 activ inactive, FBW7 act inactive, MITF primary inactive and TEAD-YAP block 72.2.
CC1CN(S(=O)(=O)c2ccc3c(c2)NC(=O)CC(=O)N3)c2ccccc2S1 (stereo not given) was read as GPR151 activ inactive, FBW7 act inactive, MITF primary inactive and TEAD-YAP block inactive.
`NC(=O)Nc1ccc(C(=O)Nc2ccc(F)cc2Cl)cc1` gave GPR151 activ inactive, FBW7 act inactive, MITF primary inactive and TEAD-YAP block inactive.
For Cc1c(C(=O)OCCOc2ccccc2)[nH]c2c1C(=O)CCC2 the results were GPR151 activ inactive, FBW7 act inactive, MITF primary inactive and TEAD-YAP block 43.4.
For Clc1ccc(-c2ncnn2-c2ccc(Br)cc2)cc1 the results were GPR151 activ inactive, FBW7 act inactive, MITF primary inactive and TEAD-YAP block inactive.
COc1ccccc1NC(=O)CSc1nnc(-c2cccnc2)n1-c1ccccc1C was read as GPR151 activ inactive, FBW7 act inactive, MITF primary inactive and TEAD-YAP block 69.5.
`CC(=O)c1c(C)nn(CC(O)COc2ccc(C(=O)c3ccc(Cl)cc3)cc2)c1C` (stereo not given) gave GPR151 activ inactive, FBW7 act inactive, MITF primary inactive and TEAD-YAP block 40.
`Cc1nc2sc(C(c3cccc(F)c3)N3CCN(CCO)CC3)c(O)n2n1` (stereo not given) gave GPR151 activ inactive, FBW7 act inactive, MITF primary inactive and TEAD-YAP block inactive.
Screening Oc1ccc(/C=N/Nc2nn[nH]n2)cc1O returned GPR151 activ inactive, FBW7 act inactive, MITF primary 52.3 and TEAD-YAP block inactive.
For O=C(NCc1cccnc1)c1ccc2nc(Br)sc2c1 the results were GPR151 activ inactive, FBW7 act inactive, MITF primary inactive and TEAD-YAP block inactive.
Screening CCOc1ccc(NC(=S)c2ccccn2)cc1 returned GPR151 activ inactive, FBW7 act inactive, MITF primary inactive and TEAD-YAP block 75.
For c1cnc2c(-c3cnc4c(Nc5ccc6[nH]ccc6c5)nccn34)cccc2c1 the results were GPR151 activ inactive, FBW7 act inactive, MITF primary inactive and TEAD-YAP block 54.8.
Screening Cc1ccc(N(CCC#N)C(=O)CCl)cc1 returned GPR151 activ inactive, FBW7 act inactive, MITF primary inactive and TEAD-YAP block 77.
For CCOc1ccccc1N1CC(O)=C(c2nc3ccccc3[nH]2)C1=N the results were GPR151 activ inactive, FBW7 act inactive, MITF primary inactive and TEAD-YAP block 54.3.
COc1ccc(C2Oc3ccccc3C3=C2C(c2cccs2)n2ncnc2N3)cc1 (stereo not given) was read as GPR151 activ inactive, FBW7 act inactive, MITF primary inactive and TEAD-YAP block 38.
COc1ccc(Br)cc1C(=O)Nc1nc(C)cs1 was read as GPR151 activ inactive, FBW7 act inactive, MITF primary inactive and TEAD-YAP block inactive.
Screening CC(C)NC(=O)C(Cc1ccccc1)N1C(=O)c2ccccc2C1=O (stereo not given) returned GPR151 activ inactive, FBW7 act inactive, MITF primary inactive and TEAD-YAP block inactive.
For Cc1ccc(CNc2nc3ccccc3n2C)cc1 the results were GPR151 activ inactive, FBW7 act inactive, MITF primary inactive and TEAD-YAP block 75.
Screening CCc1ccc(C(=O)Nc2ccc(C(=O)O)cc2)cc1 returned GPR151 activ inactive, FBW7 act inactive, MITF primary inactive and TEAD-YAP block 58.
CCOc1ccc(C2CC(c3cccc(OC)c3)n3ncnc3N2)cc1 (stereo not given) was read as GPR151 activ inactive, FBW7 act inactive, MITF primary inactive and TEAD-YAP block inactive.
